From PubChem BioAssay
An excerpt weighted towards active compounds, which were near 2.4% of everything screened.
D2 PAM-1 = human D2 receptor positive allosteric modulation | P14416 | potentiation, % (concentration not given with the values) | actives 0.23% (n = 360,000) | DiscoveRx D2 beta-arrestin cells, luminescence, 90 min; 100% = 57 uM dopamine signal; in the data active means potentiation above about 50%; inconclusive means mostly about 30% to 49%
Target sequence (P14416 whole entry, looked up): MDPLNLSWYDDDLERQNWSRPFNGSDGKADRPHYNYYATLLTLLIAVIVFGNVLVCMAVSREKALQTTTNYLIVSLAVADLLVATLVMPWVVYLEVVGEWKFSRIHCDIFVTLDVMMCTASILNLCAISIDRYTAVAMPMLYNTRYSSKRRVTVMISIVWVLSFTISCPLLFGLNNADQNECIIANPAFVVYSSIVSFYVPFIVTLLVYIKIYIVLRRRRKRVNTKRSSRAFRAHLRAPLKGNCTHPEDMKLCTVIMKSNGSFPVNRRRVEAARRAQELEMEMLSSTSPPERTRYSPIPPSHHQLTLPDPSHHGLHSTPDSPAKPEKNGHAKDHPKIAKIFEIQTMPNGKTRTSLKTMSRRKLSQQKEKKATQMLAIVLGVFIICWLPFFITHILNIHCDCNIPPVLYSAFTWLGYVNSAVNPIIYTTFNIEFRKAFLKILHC
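PathHunter beta-arrestin assay in DiscoveRx D2 cells. Compounds were added with an EC20 of dopamine (50 nM final) for 90 min at 37 deg C. Luminescence was read 1 h after detection reagent, with 57 uM dopamine as the EC100 control.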
D2 ag-1 = activates the human D2 dopamine receptor | AID 485358 | actives 0.53% (n = 340,000) | P14416 | activation, % at 2 µM | HEK293 T-REx D2 cells, calcium flux agonist mode;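 active means activation over 3 SD above normal in the single-dose calcium agonist read, cut at about 30% in these data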; further: 0% is about no effect
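Agonism is scored from calcium flux in a force-coupled, inducible HEK293 cell line expressing D2, read kinetically for 180 s after compound addition against dopamine controls.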
D2 ag-2 = activates the human D2 dopamine receptor; P14416; DiscoveRx PathHunter D2 beta-arrestin, luminescence, 90 min; 100% = 57 uM dopamine signal; activation, % (concentration not given with the values); actives 0.084% (n = 360,000); in the data active means activation above about 40%; inconclusive means between about 15% and that limit
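Agonist mode: compounds alone added to overnight-plated D2 PathHunter cells for 90 min at 37 C, with 57 uM final dopamine (EC100) defining full response. Beta-arrestin recruitment detected by chemiluminescent reagent, read after 1 h at ambient temperature.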
D2 PAM-2 = positive allosteric modulators of human D2 dopamine receptor; actives 0.34% (n = 340,000); potentiation, % at 10 µM; HEK293 T-REx D2, calcium flux, EC20 dopamine potentiation;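 active means potentiation over 3 SD above the plate norm, cut at about 30% in these data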; further: 0% is about no effect
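Primary screen. Calcium kinetics in induced HEK293 T-REx D2 cells: compound pre-addition 180 s, EC20 dopamine, 180 s more.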
D2 antagonist = antagonizes the human D2 dopamine receptor; P14416; HEK293 TREx D2 cells, calcium flux, dopamine EC80; inhibition, % at 10 µM; actives 2% (n = 340,000); AID 485344; in the data active means inhibition above about 30%; inactive means below that, where a call was filed; further: 0% is about no effect
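Measurement of antagonist activity uses fluorescent calcium dye in inducible HEK293 T-REx D2 cells: 10 s baseline, compound addition with 180 s read, EC80 dopamine addition with a further 180 s read.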
D3 arrestin ag = confirmation of human D3 dopamine receptor agonists, beta-arrestin; shares compounds with D2 ag-1; DiscoveRx D3 beta-arrestin cells, luminescence, 90 min; Potency, µM (titrated, usually from 76.9 µM), for the others: at the top dose activation, actives largely listed as activators; actives 4% (n = 2,300); AID 720506;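 further: potency means the concentration at half of the fitted maximal effect; 100% = dopamine control response; nearly all actives have a fitted effect of over 70% in size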
D2 ag-3 = activates human D2 dopamine receptor in D3 counterscreen. shares compounds with D2 ag-1. DiscoveRx PathHunter D2 beta-arrestin, luminescence, 90 min; response scale: percent relative to full dopamine signal. Potency, µM (top dose mostly 76.9 µM), for inactives: top-dose activation, usual class: activators. actives 5.9% (n = 2,300). AID 720507; further: potency means the concentration at half of the fitted maximal effect; % of control where 0% means no effect; nearly all actives have a fitted effect of over 70% in size
* hit, by the source's call; ? = inconclusive; . = no result shown; ! = not active in a repeat. Unless noted, the call rests on the fitted dose curve; in most records, active means well fitted activation curve with a large enough effect; inconclusive means small, poorly fitted or top-dose-only effect; inactive means flat fitted curve, though single readings scatter.

SMILES	D2 PAM-1	D2 ag-1	D2 ag-2	D2 PAM-2	D2 antagonist	D3 arrestin ag	D2 ag-3
COc1ccc(N2CCN(CC(O)COc3c(OC)cccc3OC)CC2)cc1 (stereo not given)	-23.5	-1.6	-8.8	-18.2	20.8	.	.
O=C(/C=C/c1ccccc1Cl)N(c1ccccn1)C1CCCCC1	5.3	76.9*	?	-27.6	98.8*	8.7%	?
Fc1ccccc1N1CCN(Cc2cnc(Cl)s2)CC1	?	.	52.4*	.	.	?	3.16µM*
CCn1ccc2cc(S(=O)(=O)N3CCC(C(=O)NCCc4ccccc4Cl)CC3)ccc21	.	0.6	.	9.0	.	.	.
CC(NC(=O)CN1CCN(c2ccc(Cl)cc2)CC1)c1ccccc1 (stereo not given)	-3.1	-0.1	-4.6	5.9	-6.8	.	.
Cc1nc2ccc(S(=O)(=O)CCC(=O)Nc3ccc(Cl)cc3)cc2s1	.	0.0	.	-2.0	.	.	.
S=c1[nH]nc(C2CCCCC2)n1/N=C/c1ccccc1	-7.4	-0.4	-9.8	-5.5	-10.2	.	.
CCN1CCN(c2ncnc3sc(C)c(-c4ccccc4)c23)CC1	12.1	17.9	?	.	-15.5	5.0%	17.8µM*
CCc1ccccc1NC(=S)N1CCN(c2ccccn2)CC1	-16.4	32.8*	2.8	-16.3	0.9	-7.0%	?
Cc1cccc(NC(=S)NCCc2ccccc2)c1C	-5.0	-3.0	-3.1	14.1	-5.3	.	.
COc1ccc(-n2c(=O)c3sc4ccccc4c3n(Cc3ccccc3C)c2=O)cc1OC	.	0.5	.	1.0	.	.	.
COc1ccc(C(=O)Nc2nnc(Cc3ccc(OC)c(OC)c3)s2)c(OC)c1	0.9	0.1	5.2	1.1	-1.9	.	.
O=C(NCc1ccccc1)C1CCN(S(=O)(=O)c2ccc(N3CCCC3=O)cc2)CC1	9.7	-2.0	-1.9	-2.0	-14.5	.	.
C=CCN(CC=C)CCOc1cc(C)ccc1[N+](=O)[O-]	-3.1	20.7	-3.0	-28.5	-8.1	7.5%	5.9%
CC1CCCCN1S(=O)(=O)c1cc2c(=O)nc3ccccn3c2cc1Cl (stereo not given)	.	0.8	.	9.4	.	.	.
Cn1c(=O)c2c(-c3ccccc3)n3c(c2n(C)c1=O)C(c1ccc([N+](=O)[O-])cc1)Nc1ccccc1-3 (stereo not given)	.	-0.6	.	-2.9	.	.	.
O=S(=O)(NCC1CCCN(Cc2ccccc2O)C1)c1cccc2cccnc12 (stereo not given)	-36.5	48.5*	-3.0	-21.0	18.1	-5.7%	0.5%
Cc1cc(S(=O)(=O)Nc2ccc(-c3ccc(N4CCCCC4)nn3)cc2)c(C)cc1Cl	.	-0.4	.	-2.4	.	.	.
CCCNC(=O)CN1C(=O)c2cccnc2Sc2ccccc21	.	0.8	.	-7.9	.	.	.
COc1ccc(CCNC(=O)c2cnn(-c3cccc(C)c3)c2C2CCN(C(=O)OC(C)(C)C)CC2)cc1OC	.	-1.3	.	-2.7	.	.	.
CCOc1ccc(NC(=O)CN2CCN(c3ccc(F)cc3)CC2)cc1S(=O)(=O)N1CCCC1	-45.3	.	-3.0	.	.	.	.
Cc1cc2c(cc1S(=O)(=O)Nc1cccc(C#N)c1)OCC(=O)N2	.	0.4	.	13.4	.	.	.
COc1ccc([C@H]2CC(=O)C=C(c3cccc(OCc4ccccc4)c3)C2)cc1	-12.3	-0.6	-3.0	-6.9	9.1	-11.4%	-2.5%
CCc1ccc(CN2CCCC(CCC(=O)N3CCN(c4ccccn4)CC3)C2)o1 (stereo not given)	-20.1	25.2	0.6	-16.7	-21.7	-14.6%	-1.3%
Cc1ccc(C(=O)N2CCN(Cc3ccccc3)CC2)o1	-45.2	50.2*	10.0	-17.7	-13.6	-0.5%	2.9%
SMILES	D2 PAM-1	D2 ag-1	D2 ag-2	D2 PAM-2	D2 antagonist	D3 arrestin ag	D2 ag-3
CCOC(=O)c1c(NC(=O)c2cc(CC)on2)sc(C)c1C	.	-0.4	.	-2.5	.	.	.
COc1ccc2c(c1)CC(N1CCN(C)CC1)c1cc(OC)ccc1S2 (stereo not given)	-23.2	.	-6.0	.	.	.	.
CCC(C)c1ccc(OCC(=O)Nc2cccc(C(=O)Nc3ccc(C(=O)O)cc3)c2)cc1 (stereo not given)	-11.7	64.0*	2.8	-25.6	4.8	21.6%	0.7%
Nc1cc(OCC(F)(F)F)cc([N+](=O)[O-])c1	-9.9	-1.7	-0.1	10.0	-1.1	.	.
CC(Oc1ccccc1)C(=O)Nc1ccc(C(=O)OCc2cc(=O)n3ccsc3n2)cc1 (stereo not given)	.	1.6	.	1.0	.	.	.
COc1ccc([C@H]2CC(=O)C=C(c3ccc(OC)cc3OC)C2)cc1	5.2	0.9	-0.8	0.4	3.5	-6.7%	-1.1%
c1ccc(CCCN2CCN(c3ccccn3)CC2)cc1	0.4	75.9*	1.1	-19.2	75.5*	?	?
COc1ccc(CNC(=O)c2ccc3c(c2)N(Cc2c(F)cccc2Cl)C(=O)CS3)cc1	.	1.7	.	-2.2	.	.	.
Cc1ccc(C(C)C)cc1S(=O)(=O)NCc1ccccn1	6.0	.	-2.1	1.2	.	-3.3%	0.0%
COc1cccc(CN2CCN(C(=O)c3ccco3)CC2)c1	?	84.2*	69.7*	-16.7	81.9*	78.4%	8.91µM*
Cc1coc2c(C)c3oc(=O)c(CCC(=O)NCCCN4CCOCC4)c(C)c3cc12	-49.4	0.0	-2.7	3.1	-11.1	.	.
CCCCN(CC)CCNC(=O)c1cc2c(-c3ccc(Cl)cc3)nn(C)c2s1	56.7*	44.3*!	74.9*	-22.2	71.8*	?	25.1µM*
Cc1ccc(CN2CCN(c3ccccn3)CC2)s1	67.6*	-2.0	65.0*	11.6	93.6*	?	0.159µM*
O=C(c1ccco1)N1CCN(C/C=C/c2ccccc2)CC1	?	89.5*	40.7*	-27.7	1.5	?	?
COc1cc2[nH]c(=O)n(CCC(=O)NCCCN3CCN(c4ccccc4F)CC3)c(=O)c2cc1OC	-17.2	50.8*	6.5	-34.1	95.8*	?	19.1%
CCCN(CCC)CCCNC(=S)Nc1ccc2nc3n(c(=O)c2c1)CCCCC3	-21.6	32.5*	2.0	-17.9	-3.0	.	.
CCOC(=O)C1=C(CS(=O)(=O)c2ccc(C(C)(C)C)cc2)NC(=O)NC1c1cccc(OC)c1 (stereo not given)	.	0.5	.	-0.3	.	.	.
O=C(CCCN1CCC(O)(c2cccc(C(F)(F)F)c2)CC1)c1ccc(F)cc1	-34.0	0.9	-4.0	16.5	9.4	.	.
